Source: PubChem BioAssay (EPA / NIEHS)
“And” between values parts separate entries of the source, which are not always exact repeats. Equal values may be shown once. Records with an inconclusive call do not appear. Some structures have more than one record in an assay (separate samples or runs), and their calls can disagree. The source made the active and inactive calls. How the source made its calls, unless noted: active means hit-call score of the fitted dose curve at least 0.9, where 1 is the maximum; inactive means score below 0.9.

Columns and labels:
[1] = target: Nuclear respiratory factor 1 (Homo sapiens) (UniProt Q16656); assay: ATG_NRF1_CIS: Attagene CIS-FACTORIAL HepG2 Assay for human Nuclear Respiratory Factor 1 (NRF1) Orphan Gene (AID 2282987); conditions: HepG2 NRF1 cis-element reporter, Attagene multiplex; actives raise or lower the signal
Outline: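 Measured: fluorescent reporter-specific RT-PCR products from transfected HepG2 cells, separated by capillary electrophoresis. Exposure lasted 24 h. Analysis used bidirectional curve fitting with DMSO as negative control.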

[2] = ATG_NFI_CIS: Attagene CIS-FACTORIAL HepG2 Assay for human Nuclear Factor I (NFI) (AID 2282989); conditions: HepG2 cis-regulatory reporter, NFI response element transcription; actives raise or lower the signal
Outline: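 After transient transfection of HepG2 with cis-promoter reporter constructs and 24 h dosing, RNA is reverse-transcribed, amplified, 6-FAM end-labelled and HpaI-digested before capillary analysis. Bidirectional curve fitting against DMSO.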

[3] = target: Myc proto-oncogene protein (Homo sapiens) (UniProt P01106); assay: ATG_Myc_CIS: Attagene CIS-FACTORIAL HepG2 Assay for human Myelocytomatosis (Myc) Proto-Oncogene Transcription Factor (AID 2282990); conditions: HepG2, Attagene cis-reporter transcription factor activity; actives raise or lower the signal
Outline: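 Multiplexed cis-reporter transcription in HepG2 cells after 24 h chemical treatment. Reporter mRNA measured by RT-PCR and capillary electrophoresis fluorescence; activity fitted bidirectionally against DMSO control.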

[4] = ATG_NF_kB_CIS: Attagene CIS-FACTORIAL HepG2 Assay for human Nuclear Factor Kappa B (NF-kB) (AID 2282991); conditions: HepG2 Attagene cis-factorial NF-kB reporter mRNA; actives raise or lower the signal
Outline: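 Fluorescence of labelled RT-PCR products separated by capillary electrophoresis gives reporter mRNA levels from transfected HepG2 cells exposed 24 h; values are fitted in both directions relative to DMSO.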

[5] = ATG_NRF2_ARE_CIS: Attagene CIS-FACTORIAL HepG2 Assay for human Nuclear Factor Erythroid 2 Related Factor 2 (NFR2) response to Antioxidant Response Elements (ARE) (AID 2282992); conditions: HepG2 Attagene ARE/NRF2 reporter, transcription factor activity; actives raise or lower the signal
Outline: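 Transient MRTU transfection of HepG2; 24 h compound exposure; TriZol RNA, RT with oligo(dT), PCR, 6-FAM primer extension, HpaI cut, CE. Bidirectional fit vs DMSO.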

[6] = ATG_Oct_MLP_CIS: Attagene CIS-FACTORIAL HepG2 Assay for human Octamer-Binding Transcription Factor (Oct) (AID 2282993); conditions: HepG2 Attagene cis-factorial Oct reporter, mRNA; actives raise or lower the signal
Outline: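 Cells of the HepG2 line express promoter-controlled reporter sequences whose mRNA levels, after 24 h treatment, are measured by RT-PCR and capillary electrophoresis. Increases and decreases are scored relative to DMSO.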

[7] = target: Cellular tumor antigen p53 (Homo sapiens) (UniProt P04637); assay: ATG_p53_CIS: Attagene CIS-FACTORIAL HepG2 Assay for human p53 Transcription Factor (AID 2282994); conditions: HepG2 p53 cis-element reporter, Attagene mRNA; actives raise or lower the signal
Outline: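 HepG2, transient MRTU transfection (cis promoter elements, endogenous TFs); 24 h dosing; RNA isolation, RT-PCR, 6-FAM primer extension, HpaI digest, CE fluorescence; bidirectional fit vs DMSO.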

[8] = BSK_3C_TissueFactor: BioMAP Diversity Plus: 3C Assay for Tissue Factor Biomarker Activity (AID 2282997); conditions: BioMAP 3C HUVEC, tissue factor biomarker readout; actives raise or lower the signal
Outline: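 Values derive from bidirectional curve fitting against DMSO of Tissue Factor ELISA signals, taken 24 h after dosing primary human umbilical vein endothelial cells.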

[9] = BSK_3C_uPAR: BioMAP Diversity Plus: 3C Assay for Urokinase-type plasminogen activator receptor (uPAR) Biomarker Activity (AID 2282998); conditions: BioMAP 3C HUVEC, uPAR biomarker ELISA; actives raise or lower the signal
Outline: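 Endothelial primary cells of human umbilical vein origin received test chemical; 24 h later uPAR was assayed by ELISA. Fitting was bidirectional, DMSO as negative control.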

[10] = BSK_3C_VCAM1: BioMAP Diversity Plus: 3C Assay for Vascular cell adhesion molecule 1 (VCAM1) Biomarker Activity (AID 2282999); conditions: BioMAP 3C HUVEC, VCAM1 ELISA, cytokine-stimulated; actives raise or lower the signal
Outline: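 Human umbilical vein endothelial cells were dosed with compound for 24 h, after which cell-surface VCAM-1 was quantified by ELISA. Bidirectional curve fitting used DMSO as negative control and activity baseline.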

[11] = BSK_4H_Eotaxin3: BioMAP Diversity Plus: 4H Assay for Eotaxin 3 Biomarker Activity (AID 2283000); conditions: primary human endothelial cells (HUVEC); actives raise or lower the signal
Outline: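 Endothelial primary cells (human umbilical vein) exposed to compound for 24 h. ELISA detection of Eotaxin-3.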

[12] = target: human Peroxisome Proliferator-activated Receptor alpha (PPARa), PPARA (gene 5465) (UniProt Q07869); assay: ATG_PPARa_TRANS: Attagene TRANS-FACTORIAL HepG2 Assay for human Peroxisome Proliferator-activated Receptor alpha (PPARa) (AID 2283001; active means hit-call score of the fitted dose curve at least 0.9, where 1 is the maximum;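 on AC50: potency for gain of reporter signal over DMSO so agonist or activator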)
Outline: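 HepG2 cells transiently transfected with multiplexed GAL4-UAS reporter units and chimeric NR-Gal4 constructs were dosed for 24 h. Reporter mRNA was measured by RT-PCR with fluorescent labelling and capillary electrophoresis; gain of signal fitted against DMSO.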

[13] = target: human Peroxisome Proliferator-activated Receptor delta (PPARd), PPARD (gene 5467) (UniProt Q03181); assay: ATG_PPARd_TRANS: Attagene TRANS-FACTORIAL HepG2 Assay for human Peroxisome Proliferator-activated Receptor delta (PPARd) (AID 2283002; active means hit-call score of the fitted dose curve at least 0.9, where 1 is the maximum)
Outline: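 Multiplexed trans-activation format: HepG2 liver cells expressing exogenous NR-Gal4 chimeras and GAL4-UAS reporters were exposed for 24 h. Reporter mRNA was detected by RT-PCR with capillary electrophoresis fluorescence; activity fitted as gain of signal relative to DMSO.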

[14] = read-out: Intercellular Adhesion Molecule 1 (ICAM1), ICAM1 (gene 3383); assay: BSK_3C_ICAM1: BioMAP Diversity Plus: 3C Assay for Intercellular Adhesion Molecule 1 (ICAM1) Biomarker Activity (AID 2283003); conditions: primary human endothelial cells (HUVEC); actives raise or lower the signal
Outline: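 Human vascular endothelial primary cells, 3C conditions, 24 h treatment. ICAM-1 by ELISA.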

[15] = BSK_3C_Proliferation: Cell Proliferation Assessment in the BioMAP Diversity Plus: 3C Assay (AID 2283006); conditions: primary human endothelial cells (HUVEC);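 on AC50: potency may reflect either rise or fall in cell number versus DMSO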
Outline: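 Proliferation of human vascular endothelial primary cells after 48 h dosing, quantified as SRB-stained protein at 560 nm relative to DMSO.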

[16] = target: Peroxisome proliferator-activated receptor gamma (Homo sapiens) (UniProt P37231); assay: ATG_PPARg_TRANS: Attagene TRANS-FACTORIAL HepG2 Assay for human Peroxisome Proliferator-activated Receptor-gamma (PPARg) (AID 2283007; active means hit-call score of the fitted dose curve at least 0.9, where 1 is the maximum)
Outline: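 Twenty-four hours after chemical dosing of transiently transfected HepG2 cells, isolated RNA was converted to cDNA, reporter sequences amplified and 6-FAM-labelled, then HpaI-digested and analysed by capillary electrophoresis. Signal increase against DMSO was fitted.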

[17] = target: Nuclear receptor subfamily 1 group I member 2 (Homo sapiens) (UniProt O75469); assay: ATG_PXR_TRANS: Attagene TRANS-FACTORIAL HepG2 Assay for human Pregnane X Receptor (PXR) (AID 2283008; active means hit-call score of the fitted dose curve at least 0.9, where 1 is the maximum)
Outline: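 Read-out is fluorescence of labelled reporter cDNA fragments separated by capillary electrophoresis after RT-PCR and HpaI digestion. Source: HepG2 cells carrying PXR-GAL4/UAS reporter constructs, treated 24 h; activity fitted upward relative to DMSO.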

[18] = target: human Retinoic Acid Receptor gamma (RARg), RARG (gene 5916) (UniProt P13631); assay: ATG_RARg_TRANS: Attagene TRANS-FACTORIAL HepG2 Assay for human Retinoic Acid Receptor gamma (RARg) (AID 2283009; active means hit-call score of the fitted dose curve at least 0.9, where 1 is the maximum)
Outline: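 HepG2, RARg-GAL4 TRANS system, 24 h exposure; reporter mRNA by RT-PCR + CE fluorescence; increase over DMSO.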

[19] = target: human Retinoic Acid Receptor beta (RARb), RARB (gene 5915) (UniProt P10826); assay: ATG_RARb_TRANS: Attagene TRANS-FACTORIAL HepG2 Assay for human Retinoic Acid Receptor beta (AID 2283004; active means hit-call score of the fitted dose curve at least 0.9, where 1 is the maximum)
Outline: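 HepG2, transient MRTU transfection, NR–Gal4 chimera, 24 h treatment; RT-PCR plus CE fluorescence detection of reporter mRNA; gain of signal vs DMSO.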

[20] = target: Retinoic acid receptor alpha (Homo sapiens) (UniProt P10276); assay: ATG_RARa_TRANS: Attagene TRANS-FACTORIAL HepG2 Assay for human Retinoic Acid Receptor alpha (RARa) (AID 2283005; active means hit-call score of the fitted dose curve at least 0.9, where 1 is the maximum)
Outline: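 HepG2 cells transiently transfected with multiple reporter units expressing chimeric RARα-GAL4 fusion, with GAL4-UAS-driven reporters. After 24 h compound exposure, reporter mRNA induction quantified by RT-PCR and capillary electrophoresis with fluorescent labeling; gain-of-signal fitted relative to DMSO control.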

Measured: AC50

Sequence of Cellular tumor antigen p53 (Homo sapiens) (P04637 whole entry, looked up): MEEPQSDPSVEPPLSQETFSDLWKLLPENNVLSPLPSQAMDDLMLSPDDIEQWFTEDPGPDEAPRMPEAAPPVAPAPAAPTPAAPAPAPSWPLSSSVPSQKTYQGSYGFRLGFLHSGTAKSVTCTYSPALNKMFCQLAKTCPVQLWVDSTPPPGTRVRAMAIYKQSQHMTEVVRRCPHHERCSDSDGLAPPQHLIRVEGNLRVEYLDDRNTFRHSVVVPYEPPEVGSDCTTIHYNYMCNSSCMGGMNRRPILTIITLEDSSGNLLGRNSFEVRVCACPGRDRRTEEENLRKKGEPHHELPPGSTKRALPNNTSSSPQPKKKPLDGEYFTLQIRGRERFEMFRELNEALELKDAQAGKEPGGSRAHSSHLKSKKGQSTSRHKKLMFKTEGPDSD
Sequence of Peroxisome proliferator-activated receptor gamma (Homo sapiens) (P37231 whole entry, looked up): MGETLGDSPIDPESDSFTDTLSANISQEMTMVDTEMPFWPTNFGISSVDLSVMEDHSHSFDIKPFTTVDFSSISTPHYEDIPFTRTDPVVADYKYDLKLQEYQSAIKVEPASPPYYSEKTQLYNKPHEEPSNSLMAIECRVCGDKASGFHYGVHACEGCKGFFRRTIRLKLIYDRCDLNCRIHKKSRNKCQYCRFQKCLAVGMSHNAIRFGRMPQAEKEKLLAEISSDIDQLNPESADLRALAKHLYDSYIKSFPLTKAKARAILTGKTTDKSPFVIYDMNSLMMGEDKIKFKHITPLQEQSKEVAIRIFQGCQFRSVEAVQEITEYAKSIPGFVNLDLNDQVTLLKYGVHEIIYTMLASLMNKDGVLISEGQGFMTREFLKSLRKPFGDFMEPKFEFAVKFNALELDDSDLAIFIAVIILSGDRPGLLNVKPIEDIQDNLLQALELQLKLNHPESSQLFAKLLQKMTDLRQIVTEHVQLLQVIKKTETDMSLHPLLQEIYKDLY
Sequence of human Peroxisome Proliferator-activated Receptor delta (PPARd), PPARD (gene 5467) (Q03181 whole entry, looked up, the tested form may be a part): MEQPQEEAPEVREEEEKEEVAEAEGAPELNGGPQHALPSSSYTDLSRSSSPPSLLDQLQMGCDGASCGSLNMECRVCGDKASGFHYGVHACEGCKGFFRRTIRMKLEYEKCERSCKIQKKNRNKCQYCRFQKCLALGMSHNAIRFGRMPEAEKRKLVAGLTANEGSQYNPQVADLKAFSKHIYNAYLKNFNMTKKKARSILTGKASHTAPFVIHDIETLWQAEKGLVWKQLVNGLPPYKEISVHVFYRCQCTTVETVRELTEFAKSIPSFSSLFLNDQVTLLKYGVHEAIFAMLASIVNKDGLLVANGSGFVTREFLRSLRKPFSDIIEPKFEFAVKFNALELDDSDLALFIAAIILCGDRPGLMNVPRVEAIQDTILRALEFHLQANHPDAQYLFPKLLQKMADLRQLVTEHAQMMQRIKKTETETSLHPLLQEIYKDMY
Sequence of human Retinoic Acid Receptor beta (RARb), RARB (gene 5915) (P10826 whole entry, looked up, the tested form may be a part): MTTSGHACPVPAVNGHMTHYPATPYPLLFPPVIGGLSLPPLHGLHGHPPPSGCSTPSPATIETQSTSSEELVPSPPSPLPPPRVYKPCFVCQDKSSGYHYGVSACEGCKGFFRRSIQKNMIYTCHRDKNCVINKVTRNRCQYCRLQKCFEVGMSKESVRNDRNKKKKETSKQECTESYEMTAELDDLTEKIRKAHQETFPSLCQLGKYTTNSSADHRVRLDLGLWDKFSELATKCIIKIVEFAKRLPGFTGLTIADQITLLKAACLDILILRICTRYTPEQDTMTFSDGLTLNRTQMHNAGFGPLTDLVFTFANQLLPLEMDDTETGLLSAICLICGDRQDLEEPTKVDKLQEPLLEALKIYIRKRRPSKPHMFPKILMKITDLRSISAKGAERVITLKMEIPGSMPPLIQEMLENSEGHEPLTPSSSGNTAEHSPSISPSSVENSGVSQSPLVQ
Sequence of human Retinoic Acid Receptor gamma (RARg), RARG (gene 5916) (P13631 whole entry, looked up, the tested form may be a part): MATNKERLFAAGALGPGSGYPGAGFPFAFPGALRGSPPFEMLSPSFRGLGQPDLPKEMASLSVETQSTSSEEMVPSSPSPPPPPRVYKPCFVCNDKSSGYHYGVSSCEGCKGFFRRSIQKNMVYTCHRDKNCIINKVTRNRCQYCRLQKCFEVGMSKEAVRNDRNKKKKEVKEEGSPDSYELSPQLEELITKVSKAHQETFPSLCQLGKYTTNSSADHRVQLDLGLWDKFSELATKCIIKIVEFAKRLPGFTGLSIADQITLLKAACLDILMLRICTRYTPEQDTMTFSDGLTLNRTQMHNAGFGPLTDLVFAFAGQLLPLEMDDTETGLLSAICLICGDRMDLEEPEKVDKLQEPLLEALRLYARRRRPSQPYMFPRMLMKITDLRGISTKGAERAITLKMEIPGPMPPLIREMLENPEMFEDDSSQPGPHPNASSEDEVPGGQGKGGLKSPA
Sequence of human Peroxisome Proliferator-activated Receptor alpha (PPARa), PPARA (gene 5465) (Q07869 whole entry, looked up, the tested form may be a part): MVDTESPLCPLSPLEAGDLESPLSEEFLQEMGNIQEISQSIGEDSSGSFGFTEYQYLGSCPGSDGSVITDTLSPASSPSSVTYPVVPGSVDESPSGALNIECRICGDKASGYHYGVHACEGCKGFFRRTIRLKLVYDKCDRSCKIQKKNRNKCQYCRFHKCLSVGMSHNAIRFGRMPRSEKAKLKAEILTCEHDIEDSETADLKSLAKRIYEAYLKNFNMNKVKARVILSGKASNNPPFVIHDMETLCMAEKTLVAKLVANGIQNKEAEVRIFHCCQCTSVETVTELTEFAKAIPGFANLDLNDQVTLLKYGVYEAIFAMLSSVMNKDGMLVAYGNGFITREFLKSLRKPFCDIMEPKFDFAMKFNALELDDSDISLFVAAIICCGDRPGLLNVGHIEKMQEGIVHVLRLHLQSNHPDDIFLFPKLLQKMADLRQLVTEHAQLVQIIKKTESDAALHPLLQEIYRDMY
Sequence of Myc proto-oncogene protein (Homo sapiens) (P01106 whole entry, looked up): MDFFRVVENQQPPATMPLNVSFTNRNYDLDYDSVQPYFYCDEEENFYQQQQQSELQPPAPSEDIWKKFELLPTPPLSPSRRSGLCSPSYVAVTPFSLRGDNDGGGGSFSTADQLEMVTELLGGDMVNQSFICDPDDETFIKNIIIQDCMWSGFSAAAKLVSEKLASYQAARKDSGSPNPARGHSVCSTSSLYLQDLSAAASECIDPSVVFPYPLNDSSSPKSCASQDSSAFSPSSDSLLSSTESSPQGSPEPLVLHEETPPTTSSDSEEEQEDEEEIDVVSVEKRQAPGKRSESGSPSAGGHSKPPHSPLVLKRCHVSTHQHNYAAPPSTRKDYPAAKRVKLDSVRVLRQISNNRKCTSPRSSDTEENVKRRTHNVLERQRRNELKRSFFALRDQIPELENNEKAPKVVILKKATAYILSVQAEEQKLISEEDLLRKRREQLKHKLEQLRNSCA
Sequence of Nuclear respiratory factor 1 (Homo sapiens) (Q16656 whole entry, looked up): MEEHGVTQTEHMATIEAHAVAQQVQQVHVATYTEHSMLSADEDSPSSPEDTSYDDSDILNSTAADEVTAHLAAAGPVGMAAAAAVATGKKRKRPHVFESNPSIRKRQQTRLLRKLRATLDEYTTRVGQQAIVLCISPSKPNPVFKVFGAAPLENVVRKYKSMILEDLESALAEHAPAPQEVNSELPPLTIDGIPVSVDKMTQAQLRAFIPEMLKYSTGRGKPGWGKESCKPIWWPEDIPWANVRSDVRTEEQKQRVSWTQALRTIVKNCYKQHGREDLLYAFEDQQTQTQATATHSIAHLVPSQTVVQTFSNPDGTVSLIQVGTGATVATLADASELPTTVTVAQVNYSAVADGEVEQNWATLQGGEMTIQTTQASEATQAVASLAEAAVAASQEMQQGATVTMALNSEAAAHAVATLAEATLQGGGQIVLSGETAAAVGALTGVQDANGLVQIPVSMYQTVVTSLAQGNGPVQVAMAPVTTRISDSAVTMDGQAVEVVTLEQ
Sequence of Nuclear receptor subfamily 1 group I member 2 (Homo sapiens) (O75469 whole entry, looked up, the tested form may be a part): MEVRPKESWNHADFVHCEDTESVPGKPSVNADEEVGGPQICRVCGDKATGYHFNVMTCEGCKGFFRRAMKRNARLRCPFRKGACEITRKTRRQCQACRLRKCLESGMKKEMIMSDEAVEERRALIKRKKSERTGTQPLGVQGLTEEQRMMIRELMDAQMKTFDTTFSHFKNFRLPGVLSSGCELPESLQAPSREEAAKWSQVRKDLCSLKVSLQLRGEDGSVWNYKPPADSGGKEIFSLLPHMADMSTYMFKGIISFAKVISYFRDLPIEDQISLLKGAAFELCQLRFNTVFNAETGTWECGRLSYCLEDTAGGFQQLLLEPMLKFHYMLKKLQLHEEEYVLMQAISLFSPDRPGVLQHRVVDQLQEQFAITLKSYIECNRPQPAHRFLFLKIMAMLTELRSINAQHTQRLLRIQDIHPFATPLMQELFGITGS
Sequence of Retinoic acid receptor alpha (Homo sapiens) (P10276 whole entry, looked up, the tested form may be a part): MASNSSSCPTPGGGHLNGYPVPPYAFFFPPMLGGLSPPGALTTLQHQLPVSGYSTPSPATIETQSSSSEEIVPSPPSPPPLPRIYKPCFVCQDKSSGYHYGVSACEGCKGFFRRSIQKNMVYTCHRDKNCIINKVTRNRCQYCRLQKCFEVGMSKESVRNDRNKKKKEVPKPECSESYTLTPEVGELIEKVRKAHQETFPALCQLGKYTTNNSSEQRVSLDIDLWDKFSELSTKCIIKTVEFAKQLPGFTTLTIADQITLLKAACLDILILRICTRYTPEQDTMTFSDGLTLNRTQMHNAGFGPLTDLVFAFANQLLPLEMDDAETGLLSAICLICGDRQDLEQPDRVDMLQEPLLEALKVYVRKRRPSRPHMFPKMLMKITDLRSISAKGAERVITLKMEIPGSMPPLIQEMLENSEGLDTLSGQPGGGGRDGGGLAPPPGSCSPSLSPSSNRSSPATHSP

O=C(Cl)C(F)(F)C(F)(F)C(F)(F)C(F)(F)C(F)(F)C(F)(F)C(F)(F)F
active: [5] 49 µM | [12] 10.8 µM | [16] 55.1 µM
inactive: [1] | [2] | [3] | [4] | [6] | [7] | [8] | [9] | [10] | [11] | [13] | [14] | [15] | [17] | [18]

CC(C)(C)c1cc(CCC(=O)OCC(COC(=O)CCc2cc(C(C)(C)C)c(O)c(C(C)(C)C)c2)(COC(=O)CCc2cc(C(C)(C)C)c(O)c(C(C)(C)C)c2)COC(=O)CCc2cc(C(C)(C)C)c(O)c(C(C)(C)C)c2)cc(C(C)(C)C)c1O
inactive: [1] | [2] | [3] | [4] | [5] | [6]

C[Si](Cl)(Cl)CCC(F)(F)C(F)(F)C(F)(F)C(F)(F)C(F)(F)C(F)(F)F
inactive: [1] | [2] | [3] | [4] | [5] | [6] | [7] | [8] | [9] | [10] | [11] | [12] | [13] | [14] | [19] | [20] | [15]

CCOC(C=C(C)CCC=C(C)C)OCC
inactive: [1] | [2] | [3] | [4] | [6] | [7] | [12] | [13]
active: [5] 46.5 µM | [8] 30.9 µM | [9] 31.3 µM | [10] 34 µM | [11] 29.3 µM | [14] 34.5 µM | [15] 28.1 µM | [16] 15.3 µM | [17] 26.5 µM

CNS(=O)(=O)C(F)(F)C(F)(F)C(F)(F)C(F)(F)C(F)(F)C(F)(F)C(F)(F)C(F)(F)F
inactive: [1] | [2] | [3] | [4] | [5] | [6] | [7] | [8] | [9] | [10] | [11] | [12] | [14] | [19] | [20] | [16] | [17] | [18]
active: [15] 30 µM and 23.8 µM

O=C(O)C(F)(F)C(F)(F)C(F)(F)OC(F)(C(F)(F)F)C(F)(F)F
inactive: [1] | [2] | [3] | [4] | [6] | [7] | [8] | [9] | [10] | [11] | [13] | [14] | [15] | [17] | [18]
active: [5] 113 µM | [12] 24.6 µM | [16] 101 µM

NS(=O)(=O)C(F)(F)C(F)(F)C(F)(F)C(F)(F)C(F)(F)C(F)(F)F
active: [9] 19.6 µM | [11] 46.4 µM and 20.3 µM | [12] 28.2 µM | [15] 28.9 µM and 49.6 µM | [16] 50.5 µM
inactive: [1] | [2] | [3] | [4] | [5] | [6] | [7] | [8] | [9] | [10] | [13] | [14] | [19] | [17] | [18]
